Screens deposited in PubChem by The Scripps Research Institute Molecular Screening Center.
This is a sample that favours compounds with a hit; in the whole collection about 5.7% have one here.
DAX1 inh-1: inhibitors of human orphan nuclear receptor DAX1 (NR0B1); HEK293 Gal4-DAX1 luciferase reporter, luminescence; inhibition, % at 6.75 µM; 340,000 tested, 0.99% active; P51843;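 active = inhibition above the mean over all tested compounds plus 3 SD, cut at about 4.2% in these data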;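 note: 0% = DAX1-transfected cells with DMSO and 100% = empty-vector control cells with DMSO; inhibition shows as a rise in luminescence from relieved DAX1 repression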
hgDAF12 agonist: hgDAF-12 agonism, primary luciferase screen; HEK293 GAL4-hgDAF12 UAS-luciferase reporter, agonist luminescence; normalized to butyrate control; activation, % at 6.8 µM; 370,000 tested, 1.8% active; AID 687014;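 active = activation above a cutoff set at the mean of all screened compounds plus 3 SD, cut at about 10% in these data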;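 note: 0% = DMSO wells and 100% = sodium butyrate wells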
AHR act: human AHR activation | AID 2796 | AHR-responsive luciferase reporter cells, luminescence | 320,000 tested, 2.5% active | P35869 | activation, % at 5 µM; in the data active = activation above about 47%;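 note: 0% = vehicle wells and 100% = reference agonist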
DAX1 inh-2: inhibitors of DAX1 repression of SF-1 activated StAR promoter. HEK293T StAR-luciferase reporter, SF-1/DAX-1 repression relief. inhibition, % at 6.8 µM. 370,000 tested, 1.1% active. AID 652010;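 active = inhibition above the mean over all tested compounds plus 3 SD, cut at about 3.6% in these data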;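 note: 0% = DAX-1 cells with DMSO and 100% = cells lacking DAX-1 with DMSO; higher inhibition means more luminescence from relief of DAX-1 repression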
hcDAF12 agonist: activates DAF-12 receptor from parasite H. contortus. AID 652067. HEK293 hcDAF-12 lit1-tk-luc reporter, luminescence; 0% DMSO, 100% Δ7-dafachronic acid. 370,000 tested, 1.4% active. activation, % at 6.8 µM;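 active = activation above the mean of all tested compounds plus 3 SD, cut at about 5.5% in these data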;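 note: 100% = response to 3 µM Δ7-dafachronic acid high control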
ssDAF12 agonist: activators of S. stercoralis DAF-12 nuclear receptor; HEK293 ssDAF-12/GRIP1 lit1-tk-luc reporter, luminescence; % of 3 µM dafachronic acid response; activation, % at 6.8 µM; 370,000 tested, 1% active; AID 652126;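 active = activation above the mean over all tested compounds plus 3 SD, cut at about 0.9% in these data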;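 note: 0% = DMSO-only wells and 100% = 3 µM delta7-dafachronic acid wells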
DAX1 conf: confirmation of human DAX1 (NR0B1) inhibitors; HEK293T StAR-promoter luciferase reporter, SF-1/DAX-1 repression; inhibition, % at 6.8 µM; shares compounds with DAX1 inh-2; 2,400 tested, 87% active;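 active = inhibition above the average of every tested compound plus 3 SD, cut at about 3.8% in these data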;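 note: 0% = DAX-1 cells with DMSO and 100% = no DAX-1 control cells with DMSO; active compounds raise luminescence by relieving repression of the StAR reporter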
Target sequence (P51843 whole entry, looked up): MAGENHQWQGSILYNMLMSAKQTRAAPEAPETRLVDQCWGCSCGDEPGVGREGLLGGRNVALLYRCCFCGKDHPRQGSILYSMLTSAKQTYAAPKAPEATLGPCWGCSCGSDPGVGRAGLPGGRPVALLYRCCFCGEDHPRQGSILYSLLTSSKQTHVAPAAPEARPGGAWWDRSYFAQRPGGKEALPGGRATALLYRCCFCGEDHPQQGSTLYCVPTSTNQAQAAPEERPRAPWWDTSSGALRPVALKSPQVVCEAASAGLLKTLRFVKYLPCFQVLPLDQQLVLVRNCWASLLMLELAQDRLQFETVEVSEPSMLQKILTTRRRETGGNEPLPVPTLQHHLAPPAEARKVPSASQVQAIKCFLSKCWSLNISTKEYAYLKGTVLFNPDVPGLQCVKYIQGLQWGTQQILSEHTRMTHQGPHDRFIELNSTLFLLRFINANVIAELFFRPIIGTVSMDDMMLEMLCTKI
SF1 mutant ctr: nonselective inhibitor or artifact in SF-1 mutant DAX1 counter-screen; AID 652136; shares compounds with DAX1 inh-2; 2,400 tested, 78% active; HEK293 StAR-luciferase, SF-1 AF2 mutant, luminescence; inhibition, % at 6.8 µM;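 active = inhibition above the mean of all tested compounds plus 3 SD, cut at about 3% in these data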;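 note: 0% = DAX-1 transfected cells with DMSO and 100% = cells without DAX-1 with DMSO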
Active calls of the source: *; x = no result given.

SMILES	DAX1 inh-1	hgDAF12 agonist	AHR act	DAX1 inh-2	hcDAF12 agonist	ssDAF12 agonist	DAX1 conf	SF1 mutant ctr
O=C(Nc1ccc2c(c1)OCO2)c1cc(C2CC2)on1	3	9	26	7.0*	4	0	13*	7.8*
COc1cc(CC(=O)Nc2ccc3nc(SC)sc3c2)cc(OC)c1OC	0	0	5	-1	0	-2	x	x
CCOc1ccc(NC(=O)/C(C=Nc2ccccc2)=C(\C)O)cc1	1	1	-7	0	-2	0	x	x
COC(=O)C(Cc1ccccc1)NC(=O)c1cc(S(=O)(=O)N(C)C)ccc1Cl (stereo unspecified)	1	2	2	-1	0	-2	x	x
CCOC(=O)c1csc(NC(=O)C2=COCCO2)n1	3	7	5	7.0*	2	0	9.0*	7.1*
CCn1c(SCC(=O)Nc2ccc(OC)cc2)nc2c(c1=O)SCC2	-1	1	0	0	-1	-1	x	x
COc1cccc(/C=C/C(=O)NNC(=O)c2ccco2)c1OC	1	10	7	4.9*	4	0	9.1*	6.5*
CCOC(=O)C1CCCN(CC(=O)Nc2nccs2)C1 (stereo unspecified)	-1	-2	0	0	-1	-1	x	x
ClC(Cl)(c1nnnn1-c1ccccc1)c1nnnn1-c1ccccc1	0	-3	3	0	1	-1	x	x
C=CCCC1CN(Cc2ccc(OC)cc2)S(=O)(=O)c2c(cccc2Sc2ccc(OC)c(OC)c2)O1 (stereo unspecified)	x	0	x	-1	-2	-1	x	x
COC(=O)Cn1cnc2c(cnn2-c2ccc(C)cc2)c1=O	0	x	8	x	x	x	x	x
CN1C(=O)CSc2ccc(NC(=O)N3CCc4ccccc43)cc21	2	9	-2	5.9*	3	0	6.3*	2
Cc1cc(C)c(S(=O)(=O)NCc2csc(C)n2)c(C)c1	0	-1	x	0	-2	-2	x	x
O=C(Nc1ccc(Cl)c(S(=O)(=O)N2CCOCC2)c1)[C@@H]1CCCN1C(=O)c1cccs1	1	0	2	0	-1	-1	x	x
O=C(NP(=O)(N1CCOCC1)N1CCOCC1)C1=C(N2CCOCC2)/C(=C\c2ccccc2)CC1	-1	-2	2	0	2	-1	x	x
CC(=NNc1ccc2ccccc2n1)c1ccccc1O	-4	9	x	5.9*	5	1	0	-4
CC(=O)c1c(O)c2ccccc2n(C)c1=O	1	1	12	0	5	0	x	x
COc1cc2oc(=O)ccc2cc1[C@H](O)[C@@H](O)C(C)(C)O	0	2	1	1	-1	-1	x	x
CCn1cc(Br)c(C(=O)Nc2ccc(OC)cc2)n1	0	1	24	1	0	-1	x	x
COc1cccc(-c2csc(NC(=O)C3CC3)n2)c1	2	12*	2	5.2*	5	-1	7.0*	5.8*
COc1cccc(NC(=S)NCc2ccncc2)c1	0	0	7	0	1	-1	x	x
CCOc1cc(N2CCOCC2)c(OCC)cc1NC(=O)Cn1nc(C)c([N+](=O)[O-])c1C	-1	2	-1	4.7*	-2	-1	2	1
O=C(/C=C/c1cccs1)Nc1scc(-c2ccccc2)c1C(=O)O	0	13*	x	4.7*	3	0	7.3*	3.6*
O=C(O)c1cccc(NC(=S)NC(=O)c2ccc3ccccc3c2)c1	-3	3	-6	11*	-1	-1	8.0*	4.4*
CCCCn1cnc2c(=O)[nH]ccc21	x	2	x	1	1	-1	x	x
SMILES	DAX1 inh-1	hgDAF12 agonist	AHR act	DAX1 inh-2	hcDAF12 agonist	ssDAF12 agonist	DAX1 conf	SF1 mutant ctr
Cc1cc(SCC(=O)NC2CCCC2)nc2ccccc12	1	1	-2	0	0	-1	x	x
COc1ccc(NS(=O)(=O)c2cccc(C(=O)NCC3(N4CCOCC4)CCCCC3)c2)cc1	0	-1	8	1	0	-1	x	x
O=C(COc1ccc2ccccc2c1Br)Nc1cccnc1	0	2	6	5.1*	-1	-1	4.2*	2
O=C(NCCCSc1ccccc1)c1cc(Cl)ccc1O	1	-1	x	0	0	-1	x	x
O=S1(=O)CC(N2CCN(CC3CC3)CC2)CN1Cc1ccc(F)cc1 (stereo unspecified)	x	0	x	5.9*	2	-1	3	-1
NC(=O)C1CCN(C(=O)c2cc3c(s2)CCCC3)CC1	2	6	18	5.7*	1	-1	4.9*	2
O=C(COc1ccccc1)NCC(=O)N1CCCC1	-1	3	1	0	1	-1	x	x
Cc1[nH]c2ccccc2c1C(=O)COC(=O)c1nccnc1N	0	-1	2	0	-1	-1	x	x
COc1ccc(-c2ccc(NC(=O)c3ccco3)cc2)nn1	-4	8	-8	9.0*	3	0	13*	1
CC(C)c1ccc(/C=C/C(=O)NC2=NCCS2)cc1	x	x	10	x	x	x	x	x
CC(=O)Nc1cccc(C(=O)N/N=C/c2cccnc2)c1	2	4	12	0	0	0	x	x
O=C(NNC(=S)Nc1ccccc1Cl)c1ccccc1Br	1	11*	x	15*	4	0	12*	6.1*
C#CCN(C[C@H]1[C@H](OC(=O)Nc2cccs2)[C@H](OC(=O)Nc2cccs2)C[C@H]2C(=O)N(c3ccccc3)C(=O)[C@@H]12)S(=O)(=O)c1ccc(C)cc1	0	-3	x	4.6*	-2	-1	0	0
